Screen size: about 1,200 compounds; about 480 (40%) were called active. Roughly 29% stayed inconclusive and do not appear here. The list shows a part of the results. Values without a mark were called inactive. Calls come from the whole dose curve; as a rule, active = well fitted inhibition curve with a large enough effect; inconclusive = small, poorly fitted or top-dose-only effect; inactive = no such curve, though single readings can be large or run the other way.
% is set by controls: 0 for no effect and ±100 for the full control effect; potency is the fitted concentration of half-maximal effect.

The nature of this assay: qHTS Assay to Find Inhibitors of Chronic Active B-Cell Receptor Signaling: Hit Validation in Primary Screen. Note: nearly all actives have a fitted effect of over 75% in size. As to conditions: ABC-DLBCL IkB-luc/CBR ratio luminescence, 4 h; series mostly up to 46.1 µM; activity change, negative = inhibition: at the top concentration. The text has this:
Diffuse large B-cell lymphoma (DLBCL) is the most common category of non-Hodgkin lymphoma, with ~20,000 new cases per year in the United States. DLBCL should be regarded as a collection of different neoplasms. Microarray gene expression analysis has defined two principal types of DLBCL, named for their similarity to normal B cell stages or activation states: a germinal center B-cell (GCB) type, and an activated B-cell (ABC) type. In ABC-DLBCL, a constitutive high-level activity of the NF-kappaB family of transcription factors has been observed (1) and NF-kappaB target genes are more highly expressed in ABC primary tumors than in GCB tumors. Functional studies have shown a constitutive high-level activity of the IkappaB (inhibitor of kappa-B) kinase (IKK) complex. […] Further analysis of DLBCL primary tumors for NF-kappaB target gene expression imply that although CARD11 is required for constitutive IKK activity in all ABC-DLBCL lines, mutations in CARD11 may be the root cause of IKK activation only in lines or tumors with such mutations. In other words, CARD11 mutations may explain NF-kappaB activation in only 10% of ABC-DLBCL cases. […] This process has been termed 'chronic active BCR signaling' (CABS). The goal of this screen is to find small-molecule inhibitors of the CABS pathway found in ABC-DLBCL lines using a cell-based assay that measures IkappaBalpa stability, which has already been extensively validated in the OCI-Ly3 line (PubChem AID:445; REF: 4). […] A cell-sensor assay for I-kappa-B-alpha stabilization has been developed. The assay uses green (CBG68) and red (CBR) emitting beetle luciferases [Chroma-GloTM developed by Promega Corp.] where the green luciferase is fused to IkappaBalpha and the red luciferase is present in its native state. Both luciferase genes are stably present in the TMD8 human ABC DLBCL cell line, but their expression is under the control of tetracycline-inducible promoters. Following the addition of doxycycline to induce expression of the luciferases, the green luminescence in control cultures rises only slowly because the CBG fusion partner IkappaBalpha is targeted by IKK activity for rapid degradation. In contrast, green luminescence rises rapidly in the presence of proteasome inhibitors or IKK inhibitors. The rise in red luminescence of CBR is not affected by proteasome or IKK inhibitors, and serves as normalization for cell number and nonspecific effects. Compounds were screened as a concentration-titration series that ranged from 46 uM to 3 nM. NIH Molecular Libraries Probe Production Network [MLPCN] NIH Chemical Genomics Center [NCGC] MLPCN Grant: R03 DA031086 PI Name: Dr. R. Eric Davis
Cells were seeded in 1536-well plates at 5000 cells/4uL in IMDM medium containing 0.5% FBS, w/o phenol red, 1% penicillin/streptomycin. Then, 23 nL of compounds or DMSO were delivered to each well using a pin tool. One uL 20ng/ml doxycycline was then dispensed into white solid 1536-well plates and the plates were incubated at 37C/5% C02 in a cell incubator for 4 hrs. Then 4 uL luminescent substrate mix (in-house prepared: 150 mM Tris-Cl, pH 7.6, 3 mM MgCl2, 1% Triton X-100, 5 mM DTT, 0.2 mM CoA, 0.15 mM ATP, 5 mM D-luciferin, final concentrations) was added to each well. The plate was incubated at r.t. for 10-15 min. The plates were measured on a ViewLux plate reader for green luminescence (540/20 nm filter) and red luminescence (618/8 nm filter). The green and red luminescent signals were corrected for red and green luminescence filter overlap using previously determined filter calibration constants (determined using the procedure outlined in the Promega Technical Manual; REF 4). The %Activity was determined from the ratio of corrected green/red luminescent values. MG132 were used as control. Green luminescent and ratio %Activity was determined by normalizing to the difference in signal between basal cells (0% Activity) and cells incubated with 10 uM of the proteasome inhibitor MG-132 (100% Activity). […]
Consider `CCn1c2ccccc2c2cc(NC(=O)c3cc(OC)c(OC)c(OC)c3)ccc21`, for which the Potency was 0.731 µM (active). Regarding `Cc1cccc(NS(=O)(=O)c2ccc(C3CCCCC3)cc2)n1`, the “activity change, negative = inhibition” value was -20.7%. For the compound `Cc1ccc(N(C)S(=O)(=O)c2ccc(-c3cnc(C4CC4)o3)cc2)cc1`, the Potency is 5.8 µM (active). `CCc1ccc(CCC(=O)Nc2sc3c(c2C#N)CCCC3)o1`: the Potency was 5.8 µM (active). As for `COc1ccccc1C1CC(=O)Nc2cc3c(cc21)OCCO3` (stereo not given), the Potency was 16.4 µM (active). `COc1cccc(N2CCN(C(=O)c3ccc(CS(=O)c4ccccc4C)o3)CC2)c1` (stereo not given): the Potency is 5.8 µM (active). In the case of `COc1ccc(/C=C/C(=O)c2cc(F)ccc2OC(=O)c2ccc(OC)c(OC)c2)cc1OC`, the Potency was 23.1 µM (active). In the case of `COC(=O)c1ccc(C)c(NS(=O)(=O)c2ccc(OC)cc2)c1`, the Potency is 1.84 µM (active).

Turning to `COc1ccc(C(=O)/C=C/c2ccc(O)cc2)c2c1CC(O)C(C)(C)O2` (stereo not given), the Potency was 20.6 µM (active). With `N#CCSc1nc(N)c(C#N)c(C2CCCCC2)c1C#N`, the “activity change, negative = inhibition” value was -9.34%.

In the case of `Oc1ccc(Nc2nc(-c3cccnc3)cs2)cc1`, the Potency was 16.4 µM (active). Consider `O=C(Nc1ccc([N+](=O)[O-])cc1)Nc1ccon1`, for which the Potency was 8.2 µM (active).

Regarding `CCOC(=O)c1[nH]c(C)c(C(=O)N2CCc3ccccc32)c1C`, the Potency was 4.61 µM (active). Regarding `O=Cc1ccc(O)c2ncccc12`, the “activity change, negative = inhibition” value was -2.92%. On to `CCC1=Nc2cc(C(=O)NCc3ccccc3Cl)ccc2Sc2ccc(C)cc21`, for which the Potency was 4.61 µM (active). On the same count and under the same terms, the value for `CNC(=O)[C@H]1O[C@@H](n2cnc3c(NCc4cccc(I)c4)nc(Cl)nc32)[C@H](O)[C@@H]1O` was 2.31 µM (active); that for `OCC1OC(n2cnc3c(NC4CCCCC4)ncnc32)C(O)C1O` (stereo not given) was 1.46 µM (active). For `CCOC(=O)c1c(C=O)c2sc(C)cc2n1C`, the “activity change, negative = inhibition” value was 42.4%. `Cc1ccc(S(=O)(=O)Nc2cccc3ncccc23)s1`: the Potency was 4.61 µM (active).

Regarding `Cc1cnn(CCC(=O)NNC(=S)NCC(C)C)c1`, the “activity change, negative = inhibition” value was -5.82%. In the case of `C/C(=N\NC(=O)COc1ccccc1-c1ccccc1)c1ccccn1`, the “activity change, negative = inhibition” value is 41.6%. On to `CCN(C(=O)c1cnc(NC(C)C)cc1C(F)(F)F)c1ccc(Cl)cc1Cl`, for which the “activity change, negative = inhibition” value was -22.7%. Take `CCOC(=O)c1ccc(NC(=S)NNC(C)(C)C)cc1`: the “activity change, negative = inhibition” value is -6.72%.

Consider `COc1ccc(C2=Nn3c(nnc3-c3ccccc3OC)SC2)cc1OC`, for which the Potency was 1.3 µM (active). With `CCN(CC(=O)NCc1ccc(F)cc1)C(=O)/C=C/c1ccc(OC)c(S(=O)(=O)NC(C)C)c1`, the Potency was 18.4 µM (active). `Cc1cc2c(cc(C(=O)OCC(=O)NCc3cccs3)n2C(C)C)o1`: the Potency was 8.2 µM (active). Regarding `CN1CCN(Cc2cc(COCc3ccccc3)c3cccnc3c2O)CC1`, the “activity change, negative = inhibition” value is -1.6%. In the case of `Cc1cccc(OCCCN2C(=O)C(=O)c3cc(C)ccc32)c1`, the “activity change, negative = inhibition” value is -14.8%. On to `CCN(CC)c1ccc(/C=N/NC(=S)NC)c(O)c1`, for which the “activity change, negative = inhibition” value was 84.8%. On to `COc1ccccc1N1CCN(C(=O)C2c3ccccc3Oc3ccccc32)CC1`, for which the Potency was 16.4 µM (active).

For `O=C(CNCc1ccccc1)Nc1ccc(Oc2ccccc2)cc1`, the “activity change, negative = inhibition” value is -2.09%.

Take `Cc1cccc(C(=O)N[C@H](C(=O)Nc2nc3ccccc3[nH]2)C(C)C)c1`: the Potency was 3.26 µM (active). As for `COc1ccc(C(=O)n2c(-c3ccco3)nc3ccccc32)cc1`, the Potency was 18.4 µM (active).

As for `O=C(Nc1nc2c(F)cc(F)cc2s1)c1ccccn1`, the Potency was 13 µM (active). Turning to `O=c1cc(-c2ccc(F)cc2)[nH][nH]1`, the “activity change, negative = inhibition” value is 4.42%. On to `COc1ccc(-c2c(-c3cc(OC)c(OC)c(OC)c3)noc2C)cn1`, for which the Potency was 20.6 µM (active). With `CCOC(=O)COc1cccc2c(=O)n(CC(=O)NCc3ccc(F)cc3)ccc12`, the Potency was 3.26 µM (active). Take `Cc1ccc(S(=O)(=O)N2CCN(C(=O)CSc3n[nH]c(N)n3)CC2)c(C)c1`: the “activity change, negative = inhibition” value was -6.01%. With `CCOC(=O)CSC1=C(C#N)C(c2ccc(C)s2)CC(=O)N1` (stereo not given), the Potency was 16.4 µM (active).

On to `CCOc1ccc2c(c1)C(C)=CC(C)(C)N2S(=O)(=O)c1ccc(C)cc1`, for which the Potency was 3.26 µM (active). With `O=C(COc1ccccc1-c1ccccc1)N/N=C/c1ccc2ccccc2c1`, the Potency was 0.651 µM (active).

Regarding `CCCC1=Nc2cc(C(=O)NC3CCCCC3)ccc2Sc2ccc(C)cc21`, the Potency was 0.259 µM (active). As to `Cc1c(/C=N\NC(=O)C2COc3ccccc3O2)c2ccccc2n1C` (stereo not given), the Potency is 2.59 µM (active). As to `Cc1ccc2c(c1)C(=O)C(=O)N2CCOc1ccccc1`, the Potency was 20.6 µM (active). In the case of `O=C(/C=C/c1ccc(-c2ccccc2[N+](=O)[O-])o1)c1ccccc1`, the “activity change, negative = inhibition” value is -8.15%. Regarding `COc1cc2nc(=S)n3[nH]c(CCn4nc(C)cc4C)nc3c2cc1OC`, the “activity change, negative = inhibition” value was 34.6%. `COc1cc2cnc(-c3ccccc3)cc2cc1OC`: the Potency is 20.6 µM (active). For `C=CCNC(=S)N/N=C/c1ccc(C)s1`, the “activity change, negative = inhibition” value was -9.11%. As to `O=C(N/N=C/c1ccc([N+](=O)[O-])o1)c1cc(-c2ccc(-c3ccccc3)cc2)nc2ccccc12`, the Potency is 4.61 µM (active).

For `CN(C)c1nc(=Nc2cccc(Cl)c2)ss1`, the Potency was 20.6 µM (active).

Source of the values: PubChem BioAssay AID651558 (National Center for Advancing Translational Sciences (NCATS), 2012).
